In PubChem BioAssay AID463173 (ICCB-Longwood Screening Facility, Harvard Medical School, 2010):
Screen size: about 52,000 compounds; about 1,700 (3.3%) were called active. This excerpt belongs to a sample that is enriched for actives. Values without a mark were called inactive. Rule as the data show it: active = survival mostly below about 52% (no sharp cut-off); inactive = mostly above about 56%.

What follows are compounds tested on Wild type (assay: growth inhibition of S. aureus wild type versus tarO mutant, primary screen, teichoic acid synthesis inhibitors, RN4220, OD600 (AID 463173)). Conditions: S. aureus RN4220 wild type/DeltatarO growth, OD600, 18 h, active compounds read low, screened at 18.75 µg/mL (by protocol).

Compared with Cc1cc(N2CCC(C)CC2)nc2ccc(NC(=O)/C=C/c3cccc(Cl)c3)cc12, COc1ccc2c(c1)c1c(c(=O)n(-c3cccc(Cl)c3)c(=O)n1CC(=O)N1CCCC1)n2C is higher in survival: 69% for the first, 73% for the second.

Compared with Cc1ccc(CNc2ccc(-c3nc(-c4ccncc4)no3)cc2[N+](=O)[O-])cc1, COC(=O)c1ccc(Cn2nc(-c3ccc(C)cc3)ccc2=O)cc1 is higher in survival: 87% for the first, 145% for the second.

Compared with CCc1ccc(NS(=O)(=O)c2c(-c3ccccc3)csc2C(=O)OC)cc1, CCc1cccc(NC(=O)Cn2nc(-c3ccc(OC)cc3)ccc2=O)c1 is lower in survival: 77% for the first, 59% for the second.

First: Cn1c(=O)oc2cc(S(=O)(=O)N3CCCC(C(=O)NCCc4ccc(Cl)cc4)C3)ccc21 (stereo not drawn)
Second: CC1CCCN(S(=O)(=O)c2ccc(N)cc2)C1 (stereo not drawn)
The survival of the first is lower: 90% for the first, 109% for the second.

First: CCOc1ccc(CNC(=O)CCn2c(=O)c3cccn3c3cccnc32)cc1
Second: CCOc1ccc(N2CC(c3nc4ccccc4n3CCC3CCCCC3)CC2=O)cc1 (stereo not drawn)
The survival of the first is higher: 93% for the first, 29% for the second.

Going from Cc1cccc(-n2c(=O)c3c(c4cc(C)ccc4n3C)n(Cc3ccccc3F)c2=O)c1 to COc1ccc(NC(=O)c2ccc3c(c2)c(C)c(C)n3Cc2ccc(F)cc2)c(OC)c1, the survival falls from 153% to 59%.

First: O=C1NCN(c2ccccc2)C12CCN(c1nnnn1-c1ccccc1)CC2
Second: O=C(O)c1cc(-c2ccccc2)nn1Cc1ccccc1
The survival of the first is higher: 102% for the first, 68% for the second.

Compared with COc1ccccc1OCCCCn1c(C2CC(=O)N(c3ccccc3Cl)C2)nc2ccccc21 (stereo not drawn), COc1ccccc1OCCCn1c(C2CC(=O)N(c3ccccc3Cl)C2)nc2ccccc21 (stereo not drawn) is higher in survival: 85% for the first, 93% for the second.

First: Cc1ccc(N2CC(c3nc4ccccc4n3CCC3CCCCC3)CC2=O)cc1 (stereo not drawn)
Second: Cc1cccc(N2CC(c3nc4ccccc4n3CCC3CCCCC3)CC2=O)c1 (stereo not drawn)
The survival of the first is higher: 80% for the first, 44% for the second.

Compared with CCc1ccccc1N1CC(c2nc3ccccc3n2CC(C)C)CC1=O (stereo not drawn), CCCc1nc2ccccc2n1CC(O)COc1ccccc1 (stereo not drawn) is higher in survival: 91% for the first, 103% for the second.

Going from Cc1c(C(=O)NCc2ccc(N(C)C)cc2)oc2c1-c1nn(Cc3cccc(Cl)c3)cc1CC2 to O=C(Cc1ccc(Cl)cc1)NCCc1csc2nc(-c3ccccc3F)nn12, the survival falls from 91% to 69%.

Compared with Cc1ccc(-c2onc(C)c2C)cc1S(=O)(=O)NCc1cccs1, Cc1ccc(-c2onc(C)c2C)cc1S(=O)(=O)NCc1ccco1 is lower in survival: 119% for the first, 112% for the second.

Compared with COc1ccc(-c2onc(C)c2C)cc1S(=O)(=O)NCCc1ccccc1, COCCCNS(=O)(=O)c1cc(-c2onc(C)c2C)ccc1OC is higher in survival: 57% for the first, 111% for the second.

CCOC(=O)n1c(SCC)nc2ccccc21 and CCOC(=O)c1cnn(Cc2ccccc2)c1N are the same in survival: 104% for the first, 104% for the second.

Compared with Cc1cc(-c2ccccc2)n2nc(-c3cccc(Br)c3)cc2n1, Cc1cc(C)n2nc(-c3ccccc3)cc2n1 is higher in survival: 55% for the first, 116% for the second.

Going from CCCCC(=O)Nc1nnc(SCc2cc(=O)n3cc(C)ccc3n2)s1 to CCN(CC)c1ccc(NC(=O)CCc2nc3cccnc3n2Cc2cccs2)c(C)c1, the survival rises from 63% to 73%.

Going from CC(=O)Nc1nonc1-c1nc2ccccc2n1Cc1ccccc1Br to COC(=O)C1=C(C)Nc2nc3ccccc3n2C1c1ccccc1 (stereo not drawn), the survival falls from 97% to 91%.

Compared with O=C(CCn1c(=O)c2sccc2n(Cc2ccc(F)cc2Cl)c1=O)NCc1ccc2c(c1)OCO2, Cc1nc(-c2cccc(F)c2)sc1CCNC(=O)C(=O)Nc1ccc2c(c1)OCCO2 is lower in survival: 92% for the first, 68% for the second.

Compared with CCc1ccc2oc(C(=O)NCCc3ccc(OC)c(OC)c3)cc(=O)c2c1, COc1ccc(N2CC(NC(=O)c3cc4ccccc4o3)CC2=O)cc1OC (stereo not drawn) is lower in survival: 83% for the first, 70% for the second.

Going from Cc1c(C(C)(C)C)sc(=N)n1C to Cc1oc(C(C)(C)C)cc1C(=O)NC(Cc1ccccc1)C(=O)O (stereo not drawn), the survival rises from 86% to 98%.

Compared with CCc1ccc(-c2[nH]c3c(c2-c2c(-n4cccc4)n(C)c(=O)n(C)c2=O)c(=O)n(C)c(=O)n3C)cc1, CCOC(=O)c1cccc(NC(=O)c2cc3c(-c4cccc(OC)c4)nn(C)c3s2)c1 is lower in survival: 105% for the first, 65% for the second.

Compared with COc1ccc2c(Sc3ccccc3)c(C(=O)NCCCN3CCCCC3)[nH]c2c1, COc1ccc2c(Sc3ccc(Cl)cc3)c(C(=O)N3CCCCC3)[nH]c2c1 is lower in survival: 73% for the first, 33% for the second.

Compared with COCCCNC(=O)c1[nH]c2ccccc2c1Sc1ccc(C)cc1, O=C(c1[nH]c2ccccc2c1Sc1ccc(Cl)cc1)N1CCCCC1 is lower in survival: 81% for the first, 48% for the second.

Going from CCOc1cc(C2CC(=O)Nc3c2c(C)nn3-c2nc(C)cc(C)n2)ccc1O (stereo not drawn) to Cc1cc(C)n(-c2nc3cc(Cl)c(Cl)cc3nc2Nc2ccc(F)cc2C)n1, the survival falls from 83% to 82%.

Compared with CCc1ccc2occ(CC(=O)N(Cc3ccccc3)C3CCS(=O)(=O)C3)c2c1 (stereo not drawn), Cc1ccc(-c2cc(C(=O)O)n(Cc3ccccc3)n2)cc1 is lower in survival: 77% for the first, 63% for the second.

Compared with CCCCN(CCCC)CCNC(=O)CN1C(=O)CSc2ccc(S(=O)(=O)N3CCCCC3)cc21, CCOC(=O)c1c(C)[nH]c(C)c1S(=O)(=O)N1CCC(C(=O)NCc2cccc(C)c2)CC1 is lower in survival: 110% for the first, 76% for the second.

First: COc1ccc(-c2cc(C(=O)O)n(Cc3ccccc3)n2)cc1
Second: O=C(c1cc(-c2ccc(O)cc2)on1)N1CCN(c2ccccc2)CC1
The survival of the first is higher: 63% for the first, 51% for the second.

Compared with CC(=O)NC1CC(=O)N(c2ccc3c(c2)OCCO3)C1 (stereo not drawn), O=c1c2c([nH]n1-c1ccccc1)CCCC2 is higher in survival: 66% for the first, 123% for the second.

Going from COc1ccc(Cl)cc1-n1nnc(-c2nc(-c3ccc4c(c3)OCO4)no2)c1C to COc1ccc(-c2cc(C(=O)N3CCN(c4ccc(F)cc4)CC3)no2)cc1OC, the survival rises from 71% to 72%.

Compared with Cc1nc2ccccc2n1C(C)c1ccccc1 (stereo not drawn), COc1ccc(OCc2nc3ccccc3n2C(C)C)cc1 is lower in survival: 111% for the first, 102% for the second.

First: COc1ccc(OCC(O)Cn2c(C(C)C)nc3ccccc32)cc1 (stereo not drawn)
Second: COc1cccc(OCc2nc3ccccc3n2C)c1
The survival of the first is higher: 107% for the first, 84% for the second.

First: Cc1cc(C)n2c(Nc3cccc(C(F)(F)F)c3)c(-c3ccsc3)nc2n1
Second: Cc1ccc(-c2nc(C)c(CCNS(=O)(=O)c3ccccc3F)s2)cc1
The survival of the first is higher: 89% for the first, 67% for the second.

Compared with O=C(c1cccs1)N1CCCc2ccccc21, COc1ccccc1N1CCN(C(=O)c2cc(-c3ccc(F)cc3)on2)CC1 is lower in survival: 124% for the first, 73% for the second.

First: COc1ccc(-n2ncc3c(NC(C)(C)CO)ncnc32)cc1
Second: COc1ccc(N2CCN(C(=O)c3cc(-c4ccc(C)c(F)c4)on3)CC2)cc1
The survival of the first is lower: 59% for the first, 106% for the second.

Compared with Cc1cc(Br)ccc1NC(=O)c1cc2c(s1)-c1ccccc1SC2, COc1ccccc1N1CCN(C(=O)c2cc(-c3ccccc3O)on2)CC1 is lower in survival: 78% for the first, 66% for the second.

Compared with CCOc1ccc(S(=O)(=O)NCCc2sc(-c3ccc(C)cc3)nc2C)cc1, COc1ccc(-c2cc(C(F)(F)F)nc(SCCC(=O)N3CCN(C)CC3)n2)cc1 is higher in survival: 73% for the first, 108% for the second.

Compared with CCc1nc(SCC(=O)O)c(C#N)cc1C, COc1ccc(-c2cc(C(F)(F)F)nc(SCC(=O)N3CCCCC3)n2)cc1OC is lower in survival: 96% for the first, 90% for the second.

Going from COc1ccc(-c2cc(C(F)(F)F)nc(SCC(=O)N3CCCCC3C)n2)cc1OC (stereo not drawn) to COc1ccc(-c2cc(C(F)(F)F)nc(SCC(=O)N3CCCCC3)n2)cc1, the survival rises from 69% to 97%.

First: Cc1ccc(CNC(=O)C2CCN(c3ncnc4c3nc3n4CCCCC3)CC2)cc1
Second: COc1cccc(-c2cc(C(=O)N3CCN(c4ccc(F)cc4)CC3)no2)c1
The survival of the first is higher: 85% for the first, 78% for the second.

In the case of CCc1ccccc1N1CC(c2nc3ccccc3n2CCC2CCCCC2)CC1=O (stereo not drawn), the survival is reported as 25% (active).
For Cc1ccccc1N1CC(c2nc3ccccc3n2CCC2CCCCC2)CC1=O (stereo not drawn), the survival was 12% (active).
In the case of O=C1CC(c2nc3ccccc3n2CCC2CCCCC2)CN1c1ccccc1Cl (stereo not drawn), the survival is reported as 32% (active).
For Cc1ccc(-c2onc(C)c2C)cc1S(=O)(=O)NCc1ccc(N(C)C)cc1, the survival was -4% (active).
With COc1ccc(CCNS(=O)(=O)c2cc(-c3onc(C)c3C)ccc2OC)cc1OC the survival was -3% (active).
In the case of Cc1cc(-c2ccccc2)n2nc(-c3ccccc3)cc2n1, the survival is reported as -2% (active).
COc1ccc2c(Sc3ccc(Cl)cc3)c(C(=O)NCCCN3CCCCC3)[nH]c2c1 was tested, and the survival was -1% (active).
In the case of O=C(NCCCN1CCCCC1)c1[nH]c2ccccc2c1Sc1ccc(Cl)cc1, the survival is reported as -1% (active).
In the case of CCOC(=O)c1cc(-c2ccc(OC)cc2)nn1Cc1ccccc1, the survival is reported as 10% (active).
CCOC(=O)c1cc(-c2ccccc2)nn1Cc1ccccc1 was tested, and the survival was 2% (active).
With CCOC(=O)c1cc(-c2ccc(C)cc2)nn1Cc1ccccc1 the survival was 0% (active).
With COc1ccc(OCc2nc3ccccc3n2C(C)c2ccccc2)cc1 (stereo not drawn) the survival was -2% (active).
With Cc1ccc(OCc2nc3ccccc3n2CC(C)C)cc1 the survival was -1% (active).
CCC(C)Cn1c(COc2ccc(OC)cc2)nc2ccccc21 (stereo not drawn) was tested, and the survival was -1% (active).
For Cc1ccc(-c2nc(C)c(CCNS(=O)(=O)c3ccc(F)c(C(F)(F)F)c3)s2)cc1, the survival was -6% (active).
With CCC1CCCCN1C(=O)CSc1nc(-c2ccc(OC)c(OC)c2)cc(C(F)(F)F)n1 (stereo not drawn) the survival was -15% (active).
For CCC1CCCCN1C(=O)CSc1nc(-c2ccc(OC)cc2)cc(C(F)(F)F)n1 (stereo not drawn), the survival was -6% (active).
In the case of COc1ccccc1-c1cc(C(=O)N2CCN(c3ccccc3)CC2)no1, the survival is reported as -10% (active).
For COc1cccc(-c2cc(C(=O)N3CCN(c4ccccc4OC)CC3)no2)c1, the survival was -9% (active).
With COc1ccc(-c2cc(C(=O)N3CCN(c4ccccc4)CC3)no2)cc1 the survival was 16% (active).
